# PubChem BioAssay
# The source made the active and inactive calls.
# Assays:
# [1] = binders of probe aFSTL3 on microarray, primary screen, stem cell growth factor project, biochemical, small-molecule microarray, fluorescence 635/667 (AID 1064); details: higher = more signal;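 note: measures binding of the biotinylated anti-FSTL3 antibody to printed compounds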
# [2] = binders from COS7 lysate, DM2A8 probe, primary screen, torsin A project, cell lysate, small-molecule microarray, fluorescence 635/667 (AID 1065); details: higher = more signal, COS7 lysate expressing mutant human TOR1A
# [3] = binders of probe aFGF2 on microarray, primary screen, stem cell growth factor project, biochemical, small-molecule microarray, fluorescence 635/667 (AID 1067); details: higher = more signal;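 note: measures binding of biotinylated aFGF2 protein to printed compounds on slides; z-score merges feature fluorescence and signal-to-noise across triplicate slides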
# [4] = binders of probe aFGF10 on microarray, primary screen, stem cell growth factor project, biochemical, small-molecule microarray, fluorescence 635/667 (AID 1071); details: higher = more signal;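 note: score merges 667 nm spot intensity and signal to noise from triplicate slides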
# [5] = target: Neurogenic locus notch homolog protein 2 (Homo sapiens) (UniProt Q04721); assay: Notch2 binders on small-molecule microarrays, primary screen, biochemical, small-molecule microarray, 635 nm fluorescence, stem cell growth factors (AID 1073); details: Notch2 binding, higher = more signal
# [6] = target: Pro-neuregulin-1, membrane-bound isoform (Homo sapiens) (UniProt Q02297); assay: NRG1 binders on small-molecule microarrays, primary screen, psychiatric disease protein project, biochemical, small-molecule microarray, fluorescence 635/667 (AID 1075); details: NRG1 binding, 635 nm fluorescence, higher = more signal;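 note: score combines 667 nm spot fluorescence with signal to noise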
# [7] = system: Neuregulin-1 EGF-like domain; assay: binders of neuregulin-1 EGF-like domain, primary screen, biochemical, small-molecule microarray, 635 nm fluorescence (AID 1081); details: small-molecule microarray binding, higher = more signal;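 note: binding of the protein to compounds printed on small-molecule microarray slides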
# [8] = FRG1 promoter luciferase signal modulators, primary screen, FRG1 inhibition for FSHD, cell-based, C2C12 myotubes, firefly/Renilla luciferase, luminescence (AID 1084); details: higher = more signal, called active from +8 up or from −8 down
# [9] = binders of probe aFST on microarray, primary screen, stem cell growth factor project, biochemical, small-molecule microarray, fluorescence 635/667 (AID 1086); details: higher = more signal;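 note: score merges 667 nm fluorescence with signal-to-noise of each printed compound spot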
# [10] = binders of probe aHhip on microarray, primary screen, stem cell growth factor project, biochemical, small-molecule microarray, fluorescence 635/667 (AID 1087); details: higher = more signal;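 note: score merges spot fluorescence at 667nm with spot signal to noise ratio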
# [11] = system: PRMT1 (protein arginine N-methyltransferase 1); assay: PRMT1 binders on small-molecule microarrays, primary screen, biochemical, small-molecule microarray, 635 nm fluorescence (AID 1088); details: small-molecule microarray binding, higher = more signal;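 note: binding of Prmt1 protein to compounds spotted on small-molecule microarray slides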
# [12] = yeast growth modulation, basal conditions, primary screen, YJM789 clinical isolate, OD600, 24 h (AID 1089);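 note: growth of clinical yeast isolate S. cerevisiae YJM 789 seeded 1000 cells per well; test concentration not given here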; details: S. cerevisiae YJM789 growth, higher = more signal, called active from +8 up or from −8 down
# [13] = fission yeast growth modulation, primary screen, strain 972, OD600, 24 h, no modulator (AID 1090);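 note: basal condition with compound alone and no growth modifier present; test concentration not given here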; details: S. pombe 972 growth, higher = more signal, called active from +8 up or from −8 down
# [14] = S. cerevisiae growth modulation with rapamycin, primary screen, strain BY4716, OD600, 96 h (AID 1091); details: higher = more signal, called active from +8 up or from −8 down; note: test concentration not given here
# [15] = target: Torsin-1A-interacting protein 2 (Homo sapiens) (UniProt Q8NFQ8); assay: LULL1 binders on small-molecule microarray, primary screen, cell lysate, human LULL1 lysate, 635/667 nm fluorescence (AID 1092); details: hLULL1 lysate binding, 635 nm fluorescence, higher = more signal;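 note: probe is lysate of COS7 cells overexpressing human LULL1; score merges per-feature 667 nm fluorescence with signal-to-noise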
# [16] = E. coli growth modulation, two-sided OD650, primary screen, E. coli filamentation project, strain DRC41, 24 h (AID 1093); details: OD650, 24 h, higher = more signal, called active from +8 up or from −8 down;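 note: MC1000 strain lacking acrAB efflux and sulA so SOS filamentation is blocked; test concentration not given here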
# [17] = small-molecule microarray binders of probe aLefty2, primary screen, biochemical, biotinylated probe, 635/667 nm fluorescence (AID 1094); details: higher = more signal;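 note: score merges spot fluorescence near 667 nm with spot signal-to-noise ratio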
# [18] = system: Noggin (protein binding on small-molecule microarray); assay: Noggin binders on small-molecule microarray, primary screen, biochemical, 635/667 nm fluorescence (AID 1095); details: 635 nm fluorescence, higher = more signal;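 note: score merges 667 nm feature fluorescence with signal to noise over triplicate slides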
# [19] = target: Neurogenic locus notch homolog protein 3 (Homo sapiens) (UniProt Q9UM47); assay: NOTCH3 binders on small-molecule microarray, primary screen, biochemical, 635/667 nm fluorescence (AID 1096); details: NOTCH3 binding, 635 nm fluorescence, higher = more signal
# [20] = small-molecule microarray binders of probe aEGFR, primary screen, biochemical, biotinylated probe, 635/667 nm fluorescence (AID 1097); details: higher = more signal;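 note: probe is a biotinylated anti-EGFR antibody binding compounds printed on slides; score combines fluorescence near 667 nm and signal to noise of each spot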
# Chain of Pro-neuregulin-1, membrane-bound isoform (Homo sapiens) (Q02297 whole entry, looked up, the tested form may be a part, canonical isoform): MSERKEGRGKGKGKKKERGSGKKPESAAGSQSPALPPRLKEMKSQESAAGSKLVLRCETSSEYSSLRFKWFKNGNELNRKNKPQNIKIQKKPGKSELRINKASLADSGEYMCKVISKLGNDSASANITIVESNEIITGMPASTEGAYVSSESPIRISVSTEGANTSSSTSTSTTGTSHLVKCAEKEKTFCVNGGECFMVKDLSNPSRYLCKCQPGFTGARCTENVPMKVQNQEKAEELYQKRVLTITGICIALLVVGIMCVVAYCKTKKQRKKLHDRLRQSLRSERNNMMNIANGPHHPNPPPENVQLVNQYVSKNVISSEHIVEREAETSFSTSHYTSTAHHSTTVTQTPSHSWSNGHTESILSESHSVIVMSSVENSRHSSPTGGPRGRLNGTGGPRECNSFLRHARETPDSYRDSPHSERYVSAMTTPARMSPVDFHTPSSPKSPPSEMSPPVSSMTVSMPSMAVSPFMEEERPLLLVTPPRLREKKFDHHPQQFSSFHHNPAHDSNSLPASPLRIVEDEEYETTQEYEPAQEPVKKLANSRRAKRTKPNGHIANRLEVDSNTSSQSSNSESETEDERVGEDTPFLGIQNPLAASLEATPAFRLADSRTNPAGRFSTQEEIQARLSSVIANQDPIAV
# Chain of Neurogenic locus notch homolog protein 2 (Homo sapiens) (Q04721 whole entry, looked up, canonical isoform): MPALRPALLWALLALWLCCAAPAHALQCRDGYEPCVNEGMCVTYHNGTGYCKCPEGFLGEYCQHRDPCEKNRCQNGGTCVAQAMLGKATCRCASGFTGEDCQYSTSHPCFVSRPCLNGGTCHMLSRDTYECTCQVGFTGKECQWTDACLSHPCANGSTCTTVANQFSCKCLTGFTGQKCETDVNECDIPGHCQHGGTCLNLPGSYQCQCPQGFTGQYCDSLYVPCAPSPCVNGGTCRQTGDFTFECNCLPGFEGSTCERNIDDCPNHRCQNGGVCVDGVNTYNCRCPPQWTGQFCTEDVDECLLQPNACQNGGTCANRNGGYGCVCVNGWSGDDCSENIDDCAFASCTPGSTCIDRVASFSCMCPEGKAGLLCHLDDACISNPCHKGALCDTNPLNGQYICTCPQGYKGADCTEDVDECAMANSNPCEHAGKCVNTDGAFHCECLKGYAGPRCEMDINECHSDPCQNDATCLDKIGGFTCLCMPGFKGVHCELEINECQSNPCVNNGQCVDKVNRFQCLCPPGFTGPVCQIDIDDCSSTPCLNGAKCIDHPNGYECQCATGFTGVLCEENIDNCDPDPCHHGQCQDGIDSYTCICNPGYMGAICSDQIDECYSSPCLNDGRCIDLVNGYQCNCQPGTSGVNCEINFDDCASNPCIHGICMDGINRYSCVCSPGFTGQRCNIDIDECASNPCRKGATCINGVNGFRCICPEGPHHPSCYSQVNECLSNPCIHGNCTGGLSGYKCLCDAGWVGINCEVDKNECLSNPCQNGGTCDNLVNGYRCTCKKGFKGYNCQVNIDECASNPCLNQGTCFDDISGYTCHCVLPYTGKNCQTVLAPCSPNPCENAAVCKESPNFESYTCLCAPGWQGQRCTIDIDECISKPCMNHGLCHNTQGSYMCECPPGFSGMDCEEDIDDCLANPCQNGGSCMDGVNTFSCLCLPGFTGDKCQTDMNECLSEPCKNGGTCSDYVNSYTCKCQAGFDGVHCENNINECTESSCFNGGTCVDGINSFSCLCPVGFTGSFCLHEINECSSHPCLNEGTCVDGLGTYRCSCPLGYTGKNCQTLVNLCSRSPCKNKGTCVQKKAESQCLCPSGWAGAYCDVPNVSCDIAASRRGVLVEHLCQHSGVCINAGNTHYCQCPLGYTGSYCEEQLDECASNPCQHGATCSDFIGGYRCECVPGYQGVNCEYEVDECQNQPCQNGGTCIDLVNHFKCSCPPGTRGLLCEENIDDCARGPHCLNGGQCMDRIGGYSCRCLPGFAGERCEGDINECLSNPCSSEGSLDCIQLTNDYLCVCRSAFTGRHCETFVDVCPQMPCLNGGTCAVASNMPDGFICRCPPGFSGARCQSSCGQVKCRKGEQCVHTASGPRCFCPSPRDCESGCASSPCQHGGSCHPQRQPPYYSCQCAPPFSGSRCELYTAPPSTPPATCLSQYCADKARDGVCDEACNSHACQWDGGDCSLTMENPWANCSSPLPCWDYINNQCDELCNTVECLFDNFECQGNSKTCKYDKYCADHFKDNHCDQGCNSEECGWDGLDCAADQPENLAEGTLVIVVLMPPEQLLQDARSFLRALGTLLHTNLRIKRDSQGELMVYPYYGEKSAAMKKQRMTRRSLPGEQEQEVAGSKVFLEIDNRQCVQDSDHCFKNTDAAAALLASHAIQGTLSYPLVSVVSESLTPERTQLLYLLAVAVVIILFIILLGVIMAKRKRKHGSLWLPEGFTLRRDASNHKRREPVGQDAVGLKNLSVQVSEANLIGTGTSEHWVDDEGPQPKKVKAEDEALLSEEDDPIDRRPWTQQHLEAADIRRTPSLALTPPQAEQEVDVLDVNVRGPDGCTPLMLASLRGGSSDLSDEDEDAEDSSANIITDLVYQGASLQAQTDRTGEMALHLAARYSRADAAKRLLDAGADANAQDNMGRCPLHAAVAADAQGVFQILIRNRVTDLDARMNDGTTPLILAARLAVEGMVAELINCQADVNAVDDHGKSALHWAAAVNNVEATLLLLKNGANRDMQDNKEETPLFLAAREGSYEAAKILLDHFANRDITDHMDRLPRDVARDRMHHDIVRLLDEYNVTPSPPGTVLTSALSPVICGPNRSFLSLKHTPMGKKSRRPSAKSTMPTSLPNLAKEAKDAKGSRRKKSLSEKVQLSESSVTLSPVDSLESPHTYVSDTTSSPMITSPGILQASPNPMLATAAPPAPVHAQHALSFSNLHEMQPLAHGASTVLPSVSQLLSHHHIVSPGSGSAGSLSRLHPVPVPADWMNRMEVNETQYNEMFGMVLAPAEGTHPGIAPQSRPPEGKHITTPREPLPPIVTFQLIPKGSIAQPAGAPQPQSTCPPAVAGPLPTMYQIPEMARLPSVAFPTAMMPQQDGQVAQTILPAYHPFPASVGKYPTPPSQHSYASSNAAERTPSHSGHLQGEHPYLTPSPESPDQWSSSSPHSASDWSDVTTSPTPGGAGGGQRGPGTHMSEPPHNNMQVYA
# Chain of Torsin-1A-interacting protein 2 (Homo sapiens) (Q8NFQ8 whole entry, looked up): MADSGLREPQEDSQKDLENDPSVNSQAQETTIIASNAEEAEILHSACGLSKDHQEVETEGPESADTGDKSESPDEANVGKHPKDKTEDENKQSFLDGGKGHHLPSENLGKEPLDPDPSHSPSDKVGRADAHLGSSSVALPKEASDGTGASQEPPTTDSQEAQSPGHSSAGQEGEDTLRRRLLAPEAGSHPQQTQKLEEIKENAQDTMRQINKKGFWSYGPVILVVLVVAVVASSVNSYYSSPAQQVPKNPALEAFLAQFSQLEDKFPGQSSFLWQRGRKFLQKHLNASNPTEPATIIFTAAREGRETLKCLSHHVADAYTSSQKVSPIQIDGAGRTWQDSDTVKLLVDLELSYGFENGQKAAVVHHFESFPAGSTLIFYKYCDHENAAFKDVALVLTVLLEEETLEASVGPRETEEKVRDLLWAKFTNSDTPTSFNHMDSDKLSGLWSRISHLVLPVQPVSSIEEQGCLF
Compound,composite z-score [1],composite z-score [2],composite z-score [3],composite z-score [4],composite z-score [5],composite z-score [6],composite z-score [7],z-score [8],composite z-score [9],composite z-score [10],composite z-score [11],z-score [12],z-score [13],z-score [14],composite z-score [15],z-score [16],composite z-score [17],composite z-score [18],composite z-score [19],composite z-score [20]
COC(=O)[C@H](C)NC(=O)CCC1CC(OC(=O)NCc2ccc3c(c2)OCO3)CC2(CCCC(COC(=O)NCCc3ccc(Cl)cc3)O2)O1 (stereo not given in full),-0.592,-0.406,-0.0812,0.218,0.576,0.212,0.562,0.628 (inactive),0.17,-0.126,0.898,0.341 (inactive),0.744 (inactive),-0.529 (inactive),0.945,0.181 (inactive),-0.14,0.621,0.67,-0.0675
CC(C)[C@@H](OCc1ccccc1)[C@H](C)CON=C1[C@H]2CCn3c(=O)n(-c4ccccc4)c(=O)n3[C@H]2[C@H](O)[C@@H]2O[C@H]12,-0.375,0.616,0.0362,0.84,0.541,0.246,0.218,-0.157 (inactive),0.369,-0.126,0.462,-1.48 (inactive),-7.06 (inactive),-0.882 (inactive),1.56,0.222 (inactive),-0.0063,0.439,0.597,-0.067
COc1ccc(COC(=O)NN=C2C[C@@H](O)[C@@H](O)[C@@H]3[C@@H]4C(=O)N([C@@H](C)c5ccccc5)C(=O)[C@@H]4CC[C@H]23)cc1,1.87,0.287,-0.0614,-0.129,-0.249,-0.413,-0.592,-0.797 (inactive),0.951,-0.226,-0.517,-0.21 (inactive),-0.0145 (inactive),-0.556 (inactive),0.621,0.92 (inactive),0.484,-0.245,-0.184,-0.137
CC(=O)OC[C@H]1O[C@H](CC=NOC(C)CN2CCCc3nc(C)c(C)cc32)C=C[C@@H]1OC(C)=O (stereo not given in full),-0.255,0.28,-0.0621,0.677,0.804,-0.188,0.819,0.437 (inactive),0.371,0.0637,1.19,0.489 (inactive),0.483 (inactive),-0.344 (inactive),0.771,1.14 (inactive),0.0961,0.977,1.04,0.0473
CCOC(=O)CCN1C(=O)[C@H]2[C@H]3[C@H](O)[C@H](O)CC(=NO[C@@H]4O[C@H](CO)[C@@H](O)[C@H](O)[C@H]4O)[C@H]3CC[C@H]2C1=O,-0.379,0.508,0.0395,0.232,0.44,0.0332,0.569,0.261 (inactive),0.857,-0.195,-0.145,-0.703 (inactive),0.354 (inactive),-0.387 (inactive),0.211,0.389 (inactive),0.0008,0.404,0.195,-0.115
C[C@@H](c1ccccc1)N1C(=O)[C@H]2[C@H]3[C@H](O)[C@H](O)CC(=NOC[C@@H](O)COCc4ccco4)[C@H]3CC[C@H]2C1=O,-0.605,2.38,-0.212,-0.363,-0.206,-0.438,0.919,0.652 (inactive),0.039,-0.0994,0.559,0.342 (inactive),0.453 (inactive),-0.0348 (inactive),-1.07,-0.378 (inactive),-0.0772,0.412,-0.233,-0.164
COc1ccc(COC(=O)NN=C2C[C@@H](O)[C@@H](O)[C@@H]3[C@@H]4C(=O)N(c5cccc(Oc6ccccc6)c5)C(=O)[C@@H]4CC[C@H]23)cc1,0.937,-0.379,-0.138,0.0478,-0.311,0.783,-0.317,0.632 (inactive),0.85,-0.0994,-0.412,0.135 (inactive),-0.655 (inactive),-0.693 (inactive),0.717,1.02 (inactive),0.297,-0.476,0.148,-0.109
CC(C)=NOC(C)CN1CCCCc2nc(C)c(C)cc21 (stereo not given),-0.216,0.927,-0.0858,0.0948,-0.134,0.152,0.093,0.265 (inactive),0.142,0.0695,0.434,-0.139 (inactive),-0.104 (inactive),-0.0334 (inactive),1.04,0.194 (inactive),-0.0441,0.634,-0.0247,-0.027
O=C1[C@H]2[C@H]3[C@H](O)[C@H](O)CC(=NOC[C@@H](O)COCc4ccco4)[C@@H]3CC[C@H]2C(=O)N1c1cccc(Oc2ccccc2)c1,-0.424,-0.78,-0.172,-0.177,-1.08,-0.628,-0.554,-0.0105 (inactive),-0.465,-0.179,-0.76,0.321 (inactive),-0.512 (inactive),-0.86 (inactive),-0.75,0.0129 (inactive),0.0474,0.0054,-0.487,-0.156
C[C@H]1C=CCC(=O)OC[C@H](C)C(=O)N2CCC[C@H]2C(=O)OC1,-0.815,2.27,-0.291,-0.517,-0.594,-1.01,1.32,0.263 (inactive),0.227,0.107,1.54,0.94 (inactive),0.499 (inactive),-0.0933 (inactive),-1.44,0.0085 (inactive),-0.228,2.09,0.373,0.177
